# Reference: PubChem BioAssay (NCATS)
# Values joined by “and” are separate entries in the source; they are usually repeats but may differ in a detail not shown here. Equal entries are not always repeated. Inconclusive results are not listed. Entries that show only a call come without a potency. Active and inactive are the calls of the source. Unless noted, the call rests on the fitted dose curve; in most records, active means well fitted curve in the direction sought with a large enough effect; inconclusive means small, poorly fitted or top-dose-only effect, or another doubt; inactive means no such curve, though single readings can be large; an effect the other way counts as inactive or inconclusive.
# Columns and labels:
# [1] = biological target: Glucocorticoid receptor (Homo sapiens) (UniProt P04150); experiment: GR-EFC Redistribution (AID 451; calls by dose curve; further: potency means the concentration at half of the fitted maximal effect); conditions: CHO-K1 GR-EFC translocation, beta-gal luminescence, 2 h
# In short: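 CHO-K1 cells expressing nuclear EA and GR-ED fragments of b-gal; compounds titrated up to 46 uM final, 2 h at 37 C. GR nuclear translocation read as complemented b-gal luminescence after 1 h RT detection.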
# [2] = biological target: Guanine nucleotide-binding protein G(i) subunit alpha-1 (Homo sapiens) (UniProt P63096); experiment: qHTS Assay for Inhibitors of RGS12 GoLoco Motif Activity (Green Fluorophore) (AID 879);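 further: negative values mean loss of peptide binding seen as reduced polarization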
# In short: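 Fluorescence polarization assay: 50 nM Gαi1 with 10 nM FITC-labeled RGS12 GoLoco peptide in 10 mM Tris pH 7.5, 150 mM NaCl, 0.1 mM GDP, 0.05% NP40, 10 min at room temperature with compound.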
# [3] = qHTS Assay for Identification of Small Molecule Agonists for Thrombopoietin (TPO) Signaling Pathway (AID 917)
# In short: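 IL-3-dependent murine pro-B Ba/F3 cells, stably transfected with human TPO receptor and GpIIb-promoter luciferase, are incubated 24 hrs at 37 C with test compound and 26 pM TPO; luciferase signal is read after 10 min at room temperature.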
# [4] = biological target: Muscarinic acetylcholine receptor M1 (Rattus norvegicus) (UniProt P08482); experiment: qHTS Assay for Antagonists of Acetylcholine Muscarinic M1 Receptor: Kinetic Measurement of Intracellular Calcium Response (AID 943);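 further: Fluo-4 calcium signal as peak divided by basal fluorescence over 4 min; nearly all actives have a fitted effect of over 75% in size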
# In short: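 Rat M1-CHO cells, 2000/well, overnight → Fluo-4 no-wash dye with probenecid, 1 h 37C → compound 10 min, room temp → basal read 6 s → carbachol EC80 (100 nM) → 4 min kinetic read; peak/basal.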
# [5] = biological target: Muscarinic acetylcholine receptor M1 (Rattus norvegicus) (UniProt P08482); experiment: qHTS Assay for Antagonists of Acetylcholine Muscarinic M1 Receptor: Measurement of IP-One Response (AID 944); further: nearly all actives have a fitted effect of over 75% in size
# In short: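 M1-CHO (rat), 2000 cells/well, overnight recovery; cpd 10 min; carbachol EC80 (200 nM), 30 min, HEPES buffer + 50 mM LiCl pH 7.4; IP-One HTRF, Ex 337, Em 620/665 nm.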
# [6] = biological target: Pyruvate kinase (Leishmania mexicana) (UniProt Q27686); experiment: qHTS Validation Assay for Inhibitors of Leishmania Mexicana Pyruvate Kinase (AID 945)
# In short: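 qHTS eight-point titrations against 0.2 nM LmPYK (E451W) in imidazole buffer pH 7.2 with 0.5 mM PEP, 0.1 mM ADP; 1 h, room temperature. Readout: PKLight luminescence, normalized to neutral DMSO wells.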
# [7] = biological target: Alpha-galactosidase (Coffea arabica) (UniProt Q42656); experiment: Counterscreen for Glucocerebrosidase Inhibitors: qHTS Assay for Coffee Bean alpha-Galactosidase at pH 4.5 (AID 957)
# In short: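 Coffee bean alpha-galactosidase 2 nM, substrate 4-MU-alpha-Gal 80 uM, pH 4.5 citrate/Tween-20, 20 min RT. Cpd titration 0.7 nM–77 uM. Stop pH 10, fluorescence 365/440 nm; Hill-equation AC50.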
# [8] = biological target: Alpha-galactosidase A (Homo sapiens) (UniProt P06280); experiment: Counterscreen for Glucocerebrosidase Inhibitors: qHTS Assay for Human alpha-Galactosidase at pH 4.5 (AID 992)
# In short: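 Human enzyme (2 nM) with 80 uM 4-methylumbelliferyl alpha-D-galactopyranoside in 50 mM citric acid, 0.005% Tween-20, pH 4.5, 20 min at room temperature. Compounds 0.7 nM–77 uM; fluorescence Ex 365/Em 440 after pH 10 stop; AC50 from Hill fits.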
# [9] = biological target: alpha-glucosidase (Oryza sativa, rice) (UniProt Q653V4); experiment: Counterscreen for Glucocerebrosidase Inhibitors: qHTS Assay for Rice alpha-Glucosidase at pH 5.0 (AID 997)
# In short: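 Rice alpha-glucosidase (4 nM final) with 400 uM 4-methylumbelliferyl-alpha-D-glucopyranoside in citrate buffer pH 5.0, 20 min at room temperature, stopped at pH 10; fluorescence 365/440 nm, compounds 0.7 nM–77 uM, AC50 from Hill fits.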
# [10] = biological target: Alpha-galactosidase (Coffea arabica) (UniProt Q42656); experiment: Counterscreen for Glucocerebrosidase Inhibitors: qHTS Assay for Coffee Bean alpha-Galactosidase at pH 5.9 (AID 998)
# In short: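 Green coffee bean enzyme (2 nM) with 4-methylumbelliferyl alpha-D-galactopyranoside (80 uM) in 50 mM citric acid, 0.005% Tween-20, pH 5.9, 20 min at room temperature; compounds 0.7 nM–77 uM. Stopped at pH 10, fluorescence Ex365/Em440; Hill-fit AC50.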
# [11] = Validation of Assay for Modulators of Lamin A Splicing (AID 1459; active means well fitted curve in the direction sought with a large enough effect in the signal ratio; the % refers to the signal ratio;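 further: cells exposed to compound for two days before reading; ratio rise marks activators and ratio drop marks inhibitors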)
# In short: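 Dual-reporter HeLa S3 line (lamin A-EGFP minigene, DsRed2) treated with compounds 48 hrs, 0.5% DMSO final. Endpoint: EGFP/DsRed2 total intensity ratio from laser-scanning microplate cytometry.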
# [12] = qHTS Assay for Lipid Storage Modulators (AID 1519; calls by dose curve); conditions: Drosophila S3 cells, BODIPY lipid droplet/cell ratio, laser cytometry, cells loaded with oleic acid
# In short: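 Cells seeded at 5,000 per well were treated with compounds over a concentration series and loaded with oleic acid (400 uM, as added). Lipid droplet fluorescence (488 nm excitation, 500-530 nm channel) was read by laser-scanning cytometry and normalized to 20 uM Triacsin C.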
# [13] = biological target: DNA repair nuclease/redox regulator APEX1 (Homo sapiens) (UniProt P27695); experiment: qHTS Validation Assay for Inhibitors of the Human Apurinic/apyrimidinic Endonuclease 1 (APE1) (AID 1705;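 further: TAMRA fluorescence gain over two minutes as APE1 cuts a quenched THF abasic duplex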)
# In short: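 Substrate: 50 nM final fluorophore/quencher THF-abasic duplex. Enzyme preincubated with compounds 15 min, RT. Progress derived from fluorescence difference, third minus first kinetic read.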
# [14] = Counterscreen for APE1 Inhibitors: Fluorescent Dye Displacement Validation Assay (AID 1707)
# In short: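 Thiazole Orange (250 nM) bound to 50 nM TAMRA-labelled dsDNA with tetrahydrofuran abasic site; displacement by DNA-binding compounds lowers fluorescence. Buffer 50 mM Tris-HCl pH 7.5, 50 mM NaCl, 2 mM MgCl2, 0.01% Tween-20; endpoint read at 480/540 nm.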
# [15] = qHTS for differential inhibitors of proliferation of Plasmodium falciparum line 7G8 (AID 1815);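 further: parasite growth measured after three days of incubation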
# [16] = qHTS for differential inhibitors of proliferation of Plasmodium falciparum line GB4 (AID 1816); conditions: Potency: Plasmodium falciparum GB4 proliferation inhibition;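 further: parasite growth measured after 72 h incubation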
# [17] = qHTS for differential inhibitors of proliferation of Plasmodium falciparum line 3D7 (AID 1876);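 further: parasite growth measured after three days of culture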
# [18] = qHTS for differential inhibitors of proliferation of Plasmodium falciparum line D10 (AID 1877);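 further: parasites grown with compound for 72 h before DNA staining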
# [19] = qHTS for differential inhibitors of proliferation of Plasmodium falciparum line Dd2 (AID 1882); conditions: Potency: Plasmodium falciparum Dd2 proliferation inhibition; further: nearly all actives have a fitted effect of over 65% in size
# In short: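 Dd2-infected erythrocytes (0.3% parasitemia, 2.5% hematocrit final) incubated with compound 72 h at 37 C, 5% CO2; lysed with saponin/Triton buffer containing SYBR Green I, incubated overnight in the dark, then read by fluorescence (485/535 nm). Normalized to 0.29 uM artemisinin and DMSO.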
# [20] = qHTS for differential inhibitors of proliferation of Plasmodium falciparum line W2 (AID 1883); conditions: Potency: Plasmodium falciparum W2 proliferation inhibition;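 further: parasites grown with compound for 72 h before lysis and staining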
# [21] = qHTS for differential inhibitors of proliferation of Plasmodium falciparum line HB3 (AID 1886); conditions: Potency: Plasmodium falciparum HB3 proliferation inhibition;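 further: parasites grown with compound for 72 h before SYBR Green readout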
# [22] = biological target: ATP-dependent DNA helicase Q1 (Homo sapiens) (UniProt P46063); experiment: qHTS Validation Assay for Inhibitors of RecQ-Like Dna Helicase 1 (RECQ1) (AID 2353)
# In short: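 50 nM RECQ1T1 preincubated 15 min with compound in Tris pH 8.0 buffer with MgCl2, DTT, Tween-20 and 2.5 ug/ml poly(dI-dC); started with 200 nM TAMRA/BHQ-2 forked duplex and 2 mM ATP. Unwinding read as fluorescence (525/598 nm), two reads 2 h apart.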
# [23] = Validation screen for inhibitors of Lassa infection (AID 463096; calls by dose curve)
# [24] = Validation screen for small molecules that induce DNA re-replication in MCF 10A normal breast cells (AID 463097); further: nearly all actives have a fitted effect of over 60% in size
# In short: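 Following 48 hr compound incubation (37 C, 5% CO2), MCF 10A cells receive Hoechst for 40 min at 37 C. Nuclei are then scanned (excitation 405 nm, emission 500-530 nm) for total fluorescence intensity.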
# [25] = Quantitative high throughput screen for delayed death inhibitors of the malarial parasite plastid, 96 hour incubation (AID 488745);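 further: luciferase-expressing P. falciparum in erythrocytes at 2% hematocrit and 0.1% parasitemia; nearly all actives have a fitted effect of over 70% in size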
# In short: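 Infected erythrocytes were added to compound in Albumax-supplemented RPMI 1640 at 0.1% parasitemia and 2% hematocrit (final), incubated 96 h at 37 C under 5% CO2, then luciferase reagent was added and luminescence measured.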
# [26] = Quantitative high throughput screen for delayed death inhibitors of the malarial parasite plastid, 48 hour incubation (AID 488752); further: nearly all actives have a fitted effect of over 65% in size
# In short: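 Readout is firefly luciferase luminescence from a reporter integrated into the parasite genome, with lower signal taken as inhibited growth. Infected red cells (0.1% parasitemia, 2% hematocrit final) are cultured with compound for one 48 h cycle at 37 C.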
# [27] = biological target: M-phase phosphoprotein 8 (Homo sapiens) (UniProt Q99549); experiment: qHTS Validation Assay for Inhibitors for MPP8 Chromodomain Interactions with Methylated Histone Tails (AID 488949);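 further: 50 nM MPP8 with 50 nM peptide preformed then compounds added for 30 min; AlphaScreen signal from MPP8 chromodomain bound to biotinylated H3K9me3 peptide; top concentration of the series differs between compounds; nearly all actives have a fitted effect of over 55% in size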
# In short: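 Chemiluminescent proximity assay: histidine-tag capture via nickel acceptor beads, biotin peptide via streptavidin donor beads. Protein and peptide each at 50 nM, pH 7.4, with 30 min incubations at room temperature for complex formation, compound exposure and bead binding.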
# [28] = biological target: Thyrotropin receptor (Homo sapiens) (UniProt P16473); experiment: qHTS Assay for Antagonists of the Thyroid Stimulating Hormone Receptor (AID 488980)
# In short: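 Inhibition of TSH-stimulated cAMP accumulation was quantified by homogeneous time-resolved FRET in TSHR-transfected HEK293 cells. Agonist: TSH, 4 nM final (EC80).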
# [29] = biological target: Thyrotropin-releasing hormone receptor (Homo sapiens) (UniProt P34981); experiment: qHTS for Small Molecule Agonists and Allosteric Enhancers of Human TRH Receptor: Validation Screen for Agonists (AID 493127;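 active means calcium activation more than 3 SD above the typical response in the agonist read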;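 further: intracellular calcium rise by fluo-8 fluorescence before TRH EC20 addition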); conditions: TRH receptor agonist cell assay; at 2 µM; stronger effect = higher value
# In short: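 Cells 2000/well, 10% FCS, 18 h 33.5C/5% CO2 → fluo-8 Ca dye, RT 30 min–1.5 h → FDSS baseline 10 × 1 s → compound added → 230 cycles (1 s/cycle) agonist mode. TRH controls.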
# [30] = biological target: Galactokinase (Homo sapiens) (UniProt P51570); experiment: qHTS Validation Assay for Inhibitors of Human Galactokinase (GALK) (AID 493189)
# In short: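 Enzyme activity is inferred from ATP consumption: human GALK phosphorylates galactose (100 uM) using 35 uM ATP for 1 h at room temperature, and luciferase-based Kinase-Glo Plus reports unconsumed ATP.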
# [31] = Validation screen for small molecules that induce DNA re-replication in SW480 colon adenocarcinoma cells (AID 504364)
# In short: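 250 cells/well; compound pinned in; 48 hr, 37 C, 5% CO2; Hoechst added, 40 min; nuclear fluorescence imaged, 405 ex / 500-530 em; re-replication scored as increase in high-intensity nuclei.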
# [32] = biological target: Ubiquitin carboxyl-terminal hydrolase 1 (Homo sapiens) (UniProt O94782); experiment: Inhibitors of USP1/UAF1: Pilot qHTS (AID 504865);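 further: rhodamine fluorescence freed from ubiquitin-rhodamine substrate followed over time; top concentration of the series differs between compounds; nearly all actives have a fitted effect of over 35% in size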
# In short: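 Enzyme-free wells gave the negative control, while test wells held 1nM USP1/UAF1 preincubated with compound for 15 min at room temperature. Ub-Rho at 150nM final started the reaction, and fluorescence at 480/540 nm was recorded kinetically.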
# [33] = biological target: DNA dC->dU-editing enzyme APOBEC-3G (Homo sapiens) (UniProt Q9HC16); experiment: qHTS for inhibitors of Vif-A3G interactions: Validation (AID 588379)
# In short: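 HeLa cells stably expressing Vif and A3G-eYFP, 700 cells/well, incubated overnight at 37 deg C, then exposed to compound overnight at 37 deg C. Inhibition of Vif-mediated degradation read as increased yellow fluorescence (Ex 488/Em 500-530) by laser-scanning cytometry.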
# [34] = biological target: Voltage-gated inwardly rectifying potassium channel KCNH2 (Homo sapiens) (UniProt Q12809); experiment: qHTS Assay for Small Molecule Inhibitors of the Human hERG Channel Activity (AID 588834);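 further: top concentration of the series differs between compounds; lower thallium flux fluorescence means stronger hERG block; nearly all actives have a fitted effect of over 50% in size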
# In short: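 Blockade is seen as reduced FluxOR thallium-flux fluorescence in U2OS cells expressing hERG from a BacMam construct, in Opti-MEM with 2% FCS. Concentration-response data fitted to the Hill equation for AC50.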
# [35] = system: Zika virus NS2B-NS3 protease; experiment: Primary screen GU AMC qHTS for Zika virus inhibitors (AID 1347154); further: nearly all actives have a fitted effect of over 70% in size
# In short: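 Unlinked Zika NS2B hydrophilic domain–NS3 protease complex at 25 nM in 10 mM Tris-HCl pH 8.0, 0.01% Tween 20, with an AMC peptide substrate. Fluorescence change (340/450 nm) over 15 min at room temperature, normalized to controls, fitted to 4-parameter Hill.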
# Chain of Alpha-galactosidase (Coffea arabica) (Q42656 whole entry, looked up): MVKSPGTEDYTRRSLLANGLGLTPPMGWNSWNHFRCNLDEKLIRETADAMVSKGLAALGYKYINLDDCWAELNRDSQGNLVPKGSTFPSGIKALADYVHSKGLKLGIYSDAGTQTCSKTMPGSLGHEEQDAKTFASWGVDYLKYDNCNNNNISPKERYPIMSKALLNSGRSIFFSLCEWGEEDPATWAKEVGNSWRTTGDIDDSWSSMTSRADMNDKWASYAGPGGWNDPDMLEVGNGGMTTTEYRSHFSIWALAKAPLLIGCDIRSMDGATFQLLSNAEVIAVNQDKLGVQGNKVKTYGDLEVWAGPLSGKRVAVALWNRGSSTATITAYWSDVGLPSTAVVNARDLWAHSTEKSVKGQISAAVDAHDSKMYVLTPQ
# Chain of Muscarinic acetylcholine receptor M1 (Rattus norvegicus) (P08482 whole entry, looked up): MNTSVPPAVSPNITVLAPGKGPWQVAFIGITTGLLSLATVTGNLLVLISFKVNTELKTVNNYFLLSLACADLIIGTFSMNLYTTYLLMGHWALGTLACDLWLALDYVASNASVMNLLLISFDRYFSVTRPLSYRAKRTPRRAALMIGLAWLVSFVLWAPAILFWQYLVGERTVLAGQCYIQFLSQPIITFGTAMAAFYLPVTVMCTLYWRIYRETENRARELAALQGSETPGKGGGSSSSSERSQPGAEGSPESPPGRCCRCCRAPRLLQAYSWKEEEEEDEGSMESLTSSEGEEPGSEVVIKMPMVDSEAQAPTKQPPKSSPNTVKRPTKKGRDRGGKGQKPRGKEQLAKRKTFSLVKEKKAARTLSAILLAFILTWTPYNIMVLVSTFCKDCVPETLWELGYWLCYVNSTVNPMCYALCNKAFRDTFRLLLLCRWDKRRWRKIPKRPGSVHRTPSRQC
# Chain of DNA dC->dU-editing enzyme APOBEC-3G (Homo sapiens) (Q9HC16 whole entry, looked up): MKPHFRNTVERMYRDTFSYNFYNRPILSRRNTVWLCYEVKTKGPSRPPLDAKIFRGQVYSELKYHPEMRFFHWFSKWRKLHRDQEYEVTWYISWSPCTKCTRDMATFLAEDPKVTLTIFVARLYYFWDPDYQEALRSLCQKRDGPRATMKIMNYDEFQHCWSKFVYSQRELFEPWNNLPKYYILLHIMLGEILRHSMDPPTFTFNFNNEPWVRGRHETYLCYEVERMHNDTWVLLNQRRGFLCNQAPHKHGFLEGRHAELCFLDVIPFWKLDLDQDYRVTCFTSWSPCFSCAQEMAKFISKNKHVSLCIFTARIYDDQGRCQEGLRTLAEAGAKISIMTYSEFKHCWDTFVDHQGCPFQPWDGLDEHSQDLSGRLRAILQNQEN
# Chain of ATP-dependent DNA helicase Q1 (Homo sapiens) (P46063 whole entry, looked up): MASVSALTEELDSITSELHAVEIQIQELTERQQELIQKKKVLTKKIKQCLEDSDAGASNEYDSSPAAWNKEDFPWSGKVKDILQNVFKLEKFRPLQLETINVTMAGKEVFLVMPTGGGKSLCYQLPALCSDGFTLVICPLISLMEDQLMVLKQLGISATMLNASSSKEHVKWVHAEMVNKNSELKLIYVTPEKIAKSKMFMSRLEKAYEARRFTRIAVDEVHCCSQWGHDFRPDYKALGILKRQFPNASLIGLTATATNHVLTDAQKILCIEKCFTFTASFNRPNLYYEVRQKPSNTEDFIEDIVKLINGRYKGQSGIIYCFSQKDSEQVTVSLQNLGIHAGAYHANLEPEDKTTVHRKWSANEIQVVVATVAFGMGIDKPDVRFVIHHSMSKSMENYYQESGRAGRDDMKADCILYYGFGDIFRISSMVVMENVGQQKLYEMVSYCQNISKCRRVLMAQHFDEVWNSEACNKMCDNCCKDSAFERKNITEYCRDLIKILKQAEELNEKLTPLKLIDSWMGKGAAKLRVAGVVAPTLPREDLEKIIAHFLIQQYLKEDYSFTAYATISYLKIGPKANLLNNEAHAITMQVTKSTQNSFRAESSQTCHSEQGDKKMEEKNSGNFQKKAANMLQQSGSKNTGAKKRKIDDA
# Chain of Thyrotropin-releasing hormone receptor (Homo sapiens) (P34981 whole entry, looked up): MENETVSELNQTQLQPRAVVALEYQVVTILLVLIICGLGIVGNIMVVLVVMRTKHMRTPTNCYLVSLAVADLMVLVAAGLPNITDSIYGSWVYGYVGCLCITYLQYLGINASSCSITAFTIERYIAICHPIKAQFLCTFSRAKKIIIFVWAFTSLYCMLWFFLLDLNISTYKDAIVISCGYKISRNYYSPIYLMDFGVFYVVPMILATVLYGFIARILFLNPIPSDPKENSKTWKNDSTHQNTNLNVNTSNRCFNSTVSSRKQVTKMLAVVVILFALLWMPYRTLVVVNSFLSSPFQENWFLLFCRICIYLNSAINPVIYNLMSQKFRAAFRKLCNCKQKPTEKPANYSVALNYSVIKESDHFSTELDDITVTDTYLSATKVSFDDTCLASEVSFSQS
# Chain of Voltage-gated inwardly rectifying potassium channel KCNH2 (Homo sapiens) (Q12809 whole entry, looked up): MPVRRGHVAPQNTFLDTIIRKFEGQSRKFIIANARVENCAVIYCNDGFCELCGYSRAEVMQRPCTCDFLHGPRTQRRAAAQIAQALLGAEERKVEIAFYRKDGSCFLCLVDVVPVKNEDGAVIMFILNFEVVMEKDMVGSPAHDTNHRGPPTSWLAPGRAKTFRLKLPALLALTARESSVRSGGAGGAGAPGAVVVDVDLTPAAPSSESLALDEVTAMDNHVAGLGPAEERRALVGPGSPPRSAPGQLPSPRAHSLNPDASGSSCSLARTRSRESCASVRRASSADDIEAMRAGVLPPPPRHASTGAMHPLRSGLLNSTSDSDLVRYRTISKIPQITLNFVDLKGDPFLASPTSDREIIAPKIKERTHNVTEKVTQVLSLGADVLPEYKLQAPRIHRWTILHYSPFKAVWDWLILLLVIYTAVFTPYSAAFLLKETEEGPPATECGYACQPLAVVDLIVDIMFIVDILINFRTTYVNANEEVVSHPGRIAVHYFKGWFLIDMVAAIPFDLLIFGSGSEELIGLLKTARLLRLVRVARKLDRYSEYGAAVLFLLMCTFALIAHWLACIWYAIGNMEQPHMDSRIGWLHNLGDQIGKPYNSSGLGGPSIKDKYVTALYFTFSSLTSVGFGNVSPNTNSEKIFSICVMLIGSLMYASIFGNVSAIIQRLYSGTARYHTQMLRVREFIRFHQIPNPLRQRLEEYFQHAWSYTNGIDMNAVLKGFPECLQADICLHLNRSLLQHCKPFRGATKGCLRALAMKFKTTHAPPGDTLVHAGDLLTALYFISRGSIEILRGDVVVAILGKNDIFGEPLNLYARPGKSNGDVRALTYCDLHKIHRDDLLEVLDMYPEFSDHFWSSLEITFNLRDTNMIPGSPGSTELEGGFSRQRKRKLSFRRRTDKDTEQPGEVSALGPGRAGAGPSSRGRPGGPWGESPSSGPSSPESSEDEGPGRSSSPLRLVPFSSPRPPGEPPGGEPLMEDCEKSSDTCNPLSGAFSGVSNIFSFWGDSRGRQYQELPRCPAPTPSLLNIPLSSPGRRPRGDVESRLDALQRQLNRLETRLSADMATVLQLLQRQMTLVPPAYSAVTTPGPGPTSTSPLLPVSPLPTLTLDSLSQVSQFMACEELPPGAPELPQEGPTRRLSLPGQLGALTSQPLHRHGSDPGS
# Chain of Alpha-galactosidase A (Homo sapiens) (P06280 whole entry, looked up): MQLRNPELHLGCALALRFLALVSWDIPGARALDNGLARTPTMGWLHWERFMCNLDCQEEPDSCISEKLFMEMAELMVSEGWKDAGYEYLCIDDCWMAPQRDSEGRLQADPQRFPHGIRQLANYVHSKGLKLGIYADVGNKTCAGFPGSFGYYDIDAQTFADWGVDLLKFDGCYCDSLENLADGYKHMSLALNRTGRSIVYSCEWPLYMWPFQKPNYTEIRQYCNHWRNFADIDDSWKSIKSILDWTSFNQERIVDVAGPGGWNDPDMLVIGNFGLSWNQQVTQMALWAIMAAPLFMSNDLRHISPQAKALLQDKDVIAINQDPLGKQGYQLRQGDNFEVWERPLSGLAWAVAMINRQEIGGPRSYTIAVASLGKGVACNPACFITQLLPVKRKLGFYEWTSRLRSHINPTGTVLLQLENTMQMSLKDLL
# Chain of Pyruvate kinase (Leishmania mexicana) (Q27686 2-499 E452W): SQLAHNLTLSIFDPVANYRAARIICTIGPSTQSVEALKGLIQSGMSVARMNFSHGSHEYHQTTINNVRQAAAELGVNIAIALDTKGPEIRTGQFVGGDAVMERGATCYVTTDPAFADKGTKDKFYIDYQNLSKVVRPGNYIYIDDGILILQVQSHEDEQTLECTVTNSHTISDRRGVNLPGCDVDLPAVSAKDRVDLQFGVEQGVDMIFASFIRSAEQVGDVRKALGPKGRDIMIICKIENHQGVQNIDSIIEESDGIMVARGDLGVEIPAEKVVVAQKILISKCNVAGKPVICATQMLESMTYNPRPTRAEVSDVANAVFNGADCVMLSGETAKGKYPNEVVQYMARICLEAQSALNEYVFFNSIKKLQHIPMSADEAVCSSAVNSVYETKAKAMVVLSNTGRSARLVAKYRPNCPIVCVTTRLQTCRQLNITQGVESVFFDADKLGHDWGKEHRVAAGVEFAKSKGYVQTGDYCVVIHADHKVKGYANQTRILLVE
# Chain of Galactokinase (Homo sapiens) (P51570 whole entry, looked up): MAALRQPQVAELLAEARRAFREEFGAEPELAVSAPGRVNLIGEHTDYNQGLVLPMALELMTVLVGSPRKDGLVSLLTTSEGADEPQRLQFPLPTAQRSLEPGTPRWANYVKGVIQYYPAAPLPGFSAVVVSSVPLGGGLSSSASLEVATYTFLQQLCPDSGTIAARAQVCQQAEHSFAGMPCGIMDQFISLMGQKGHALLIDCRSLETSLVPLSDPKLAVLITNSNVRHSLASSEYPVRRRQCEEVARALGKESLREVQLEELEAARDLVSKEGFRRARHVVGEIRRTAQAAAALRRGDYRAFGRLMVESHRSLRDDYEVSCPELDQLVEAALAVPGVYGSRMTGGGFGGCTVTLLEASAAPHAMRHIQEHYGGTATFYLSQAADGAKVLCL
structure (smiles),measurement,setting,value
N[C@@H](Cn1cc(I)c(=O)[nH]c1=O)C(=O)O,Potency,[1],> 46 µM (inactive)
same,outcome,[2],inactive
same,outcome,[3],inactive
same,Potency,[4],inactive
same,Potency,[5],inactive
same,outcome,[6],inactive
same,outcome,[7],inactive
same,outcome,[8],inactive
same,outcome,[9],inactive
same,outcome,[10],inactive
same,outcome,[11],inactive
same,"activity change, negative = inhibition",[12]; at 57.5 µM (top of the series),1.49% (inactive) and 0.139% (inactive)
same,max response,[12]; measured here: cell count channel max response,1.2% and -23.8%
same,max response,[12]; measured here: lipid channel max response,4.16% and -23.5%
same,Potency,[13],inactive
same,Potency,[14],inactive
same,Potency,[15],inactive
same,Potency,[16],inactive
same,Potency,[17],inactive
same,Potency,[18],inactive
same,Potency,[19],inactive
same,Potency,[20],inactive
same,Potency,[21],inactive
same,Potency,[22],inactive
same,Potency,[23],inactive
same,Potency,[24],inactive
same,Potency,[25],inactive
same,Potency,[26],inactive
same,Potency,[27],inactive
same,outcome,[28],inactive
same,activation,[29],0.375% (inactive)
same,outcome,[30],inactive
same,Potency,[31],inactive
same,Potency,[32],inactive
same,Potency,[33],inactive
same,Potency,[34],inactive
same,Potency,[35],inactive
